# Residue numbers refer to the chain shown, from its start.
# Tests used:
# Test in all cases: yeast three-hybrid, YBZ-1, SC-Leu-His + 0.5 mM 3-AT, 4 days
# Details in all cases: tags: N-Gal4 AD-HA kept; label: inside an RPR1-promoter hybrid RNA with tandem MS2 sites; ssRNA
# PUM1 PUF domain R6-TYR = biological target: T1, PUM1 PUF domain R6-TYR (Homo sapiens, UniProt Q14671 828-1176, N1043T;Q1047R)
# T1 sequence: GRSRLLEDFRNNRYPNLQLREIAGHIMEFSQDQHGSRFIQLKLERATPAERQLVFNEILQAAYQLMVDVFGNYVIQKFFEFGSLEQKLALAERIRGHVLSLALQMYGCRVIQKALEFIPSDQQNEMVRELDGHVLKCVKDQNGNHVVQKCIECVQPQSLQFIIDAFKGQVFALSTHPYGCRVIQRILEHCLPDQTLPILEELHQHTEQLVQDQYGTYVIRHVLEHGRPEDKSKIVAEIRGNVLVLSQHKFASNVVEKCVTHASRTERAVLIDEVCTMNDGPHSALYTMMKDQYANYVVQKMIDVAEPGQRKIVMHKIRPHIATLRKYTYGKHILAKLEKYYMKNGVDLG
# How it was run: (§1)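 Pumilio-1 PUF domain libraries, randomized (NNK) at the three base-contacting residues of each repeat, were co-expressed with matching RNA elements from a centromeric plasmid in strain YBZ-1 (LexA–MS2 coat fusion, HIS3 reporter). Transformants were plated on SC-Leu (input) and SC-Leu-His + 0.5 mM 3-AT (selection) for four days, and repeat regions were PCR-amplified and Illumina-sequenced. The interaction score is the log2 change in variant frequency from input to selection, with pseudocount 1 where absent.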
# PUM1 PUF domain R7-RPI = PUM1 PUF domain R7-RPI (Homo sapiens, UniProt Q14671 828-1176, S1079R;N1080P;E1083I)
# How it was run: as §1
# PUM1 PUF domain R8-KRY = PUM1 PUF domain R8-KRY (Homo sapiens, UniProt Q14671 828-1176, N1122K;Y1123R;Q1126Y)
# How it was run: as §1
# PUM1 PUF domain R8-PRR = PUM1 PUF domain R8-PRR (Homo sapiens, UniProt Q14671 828-1176, N1122P;Y1123R;Q1126R)
# How it was run: as §1
# PUM1 PUF domain R5-RQV = PUM1 PUF domain R5-RQV (Homo sapiens, UniProt Q14671 828-1176, C1007R;R1008Q;Q1011V)
# How it was run: as §1
# PUM1 PUF domain R5-RQW = PUM1 PUF domain R5-RQW (Homo sapiens, UniProt Q14671 828-1176, C1007R;R1008Q;Q1011W)
# How it was run: as §1
# PUM1 PUF domain R5-CSR = PUM1 PUF domain R5-CSR (Homo sapiens, UniProt Q14671 828-1176, R1008S;Q1011R)
# How it was run: as §1
# PUM1 PUF domain R7-GVD = PUM1 PUF domain R7-GVD (Homo sapiens, UniProt Q14671 828-1176, S1079G;N1080V;E1083D)
# How it was run: as §1
# PUM1 PUF domain R5-GVD = PUM1 PUF domain R5-GVD (Homo sapiens, UniProt Q14671 828-1176, C1007G;R1008V;Q1011D)
# How it was run: as §1
# PUM1 PUF domain R3-TSE = PUM1 PUF domain R3-TSE (Homo sapiens, UniProt Q14671 828-1176, C935T;R936S;Q939E)
# How it was run: as §1
# PUM1 PUF domain R3-AFG = PUM1 PUF domain R3-AFG (Homo sapiens, UniProt Q14671 828-1176, C935A;R936F;Q939G)
# How it was run: as §1
# PUM1 PUF domain R6-QWG = biological target: T2, PUM1 PUF domain R6-QWG (Homo sapiens, UniProt Q14671 828-1176, N1043Q;Y1044W;Q1047G)
# T2 sequence: T1 sequence with T216Q, Y217W, R220G
# How it was run: as §1
# PUM1 PUF domain R6-HWC = biological target: T3, PUM1 PUF domain R6-HWC (Homo sapiens, UniProt Q14671 828-1176, N1043H;Y1044W;Q1047C)
# T3 sequence: T1 sequence with T216H, Y217W, R220C
# How it was run: as §1
# PUM1 PUF domain R4-ARA = PUM1 PUF domain R4-ARA (Homo sapiens, UniProt Q14671 828-1176, N971A;H972R;Q975A)
# How it was run: as §1
# PUM1 PUF domain R3-RPA = PUM1 PUF domain R3-RPA (Homo sapiens, UniProt Q14671 828-1176, C935R;R936P;Q939A)
# How it was run: as §1
# PUM1 PUF domain R4-TRT = PUM1 PUF domain R4-TRT (Homo sapiens, UniProt Q14671 828-1176, N971T;H972R;Q975T)
# How it was run: as §1
# PUM1 PUF domain R1-KKR = PUM1 PUF domain R1-KKR (Homo sapiens, UniProt Q14671 828-1176, S863K;R864K;Q867R)
# How it was run: as §1
# PUM1 PUF domain R1-RWQ = PUM1 PUF domain R1-RWQ (Homo sapiens, UniProt Q14671 828-1176, S863R;R864W)
# How it was run: as §1
# PUM1 PUF domain R5-LNT = PUM1 PUF domain R5-LNT (Homo sapiens, UniProt Q14671 828-1176, C1007L;R1008N;Q1011T)
# How it was run: as §1
# PUM1 PUF domain R4-SRR = PUM1 PUF domain R4-SRR (Homo sapiens, UniProt Q14671 828-1176, N971S;H972R;Q975R)
# How it was run: as §1
sequence,measurement,setting,value
GGCUAGAACUAGUGGAUCCCCCGGCGCCCGGCGGCUCGAGCCCGGGUAAGUGCAAAUAGUCUGCAUGCCGCCGGGCGCCAUGCCUGCAGGUCGACUCUAGAAAACAUG,binding signal,PUM1 PUF domain R6-TYR,5.11 log2 enrichment (interaction score)
GGCUAGAACUAGUGGAUCCCCCGGCGCCCGGCGGCUCGAGCCCGGGUAAGUCUAAAUAGUCUGCAUGCCGCCGGGCGCCAUGCCUGCAGGUCGACUCUAGAAAACAUG,binding signal,PUM1 PUF domain R7-RPI,0.71 log2 enrichment (interaction score)
GGCUAGAACUAGUGGAUCCCCCGGCGCCCGGCGGCUCGAGCCCGGGUAAGCGUAAAUAGUCUGCAUGCCGCCGGGCGCCAUGCCUGCAGGUCGACUCUAGAAAACAUG,binding signal,PUM1 PUF domain R8-KRY,3.46 log2 enrichment (interaction score)
same,binding signal,PUM1 PUF domain R8-PRR,4.08 log2 enrichment (interaction score)
GGCUAGAACUAGUGGAUCCCCCGGCGCCCGGCGGCUCGAGCCCGGGUAAGUGUCAAUAGUCUGCAUGCCGCCGGGCGCCAUGCCUGCAGGUCGACUCUAGAAAACAUG,binding signal,PUM1 PUF domain R5-RQV,4.73 log2 enrichment (interaction score)
same,binding signal,PUM1 PUF domain R5-RQW,1.8 log2 enrichment (interaction score)
same,binding signal,PUM1 PUF domain R5-CSR,4.8 log2 enrichment (interaction score)
GGCUAGAACUAGUGGAUCCCCCGGCGCCCGGCGGCUCGAGCCCGGGUAAGUUUAAAUAGUCUGCAUGCCGCCGGGCGCCAUGCCUGCAGGUCGACUCUAGAAAACAUG,binding signal,PUM1 PUF domain R7-GVD,2.75 log2 enrichment (interaction score)
same,binding signal,PUM1 PUF domain R7-RPI,2.52 log2 enrichment (interaction score)
GGCUAGAACUAGUGGAUCCCCCGGCGCCCGGCGGCUCGAGCCCGGGUAAGUGUGAAUAGUCUGCAUGCCGCCGGGCGCCAUGCCUGCAGGUCGACUCUAGAAAACAUG,binding signal,PUM1 PUF domain R5-GVD,5.11 log2 enrichment (interaction score)
GGCUAGAACUAGUGGAUCCCCCGGCGCCCGGCGGCUCGAGCCCGGGUAAGUGUAAGUAGUCUGCAUGCCGCCGGGCGCCAUGCCUGCAGGUCGACUCUAGAAAACAUG,binding signal,PUM1 PUF domain R3-TSE,4.66 log2 enrichment (interaction score)
same,binding signal,PUM1 PUF domain R3-AFG,0.76 log2 enrichment (interaction score)
GGCUAGAACUAGUGGAUCCCCCGGCGCCCGGCGGCUCGAGCCCGGGUAAGUGAAAAUAGUCUGCAUGCCGCCGGGCGCCAUGCCUGCAGGUCGACUCUAGAAAACAUG,binding signal,PUM1 PUF domain R6-QWG,3.38 log2 enrichment (interaction score)
same,binding signal,PUM1 PUF domain R6-HWC,6.25 log2 enrichment (interaction score)
GGCUAGAACUAGUGGAUCCCCCGGCGCCCGGCGGCUCGAGCCCGGGUAAGUGUAUAUAGUCUGCAUGCCGCCGGGCGCCAUGCCUGCAGGUCGACUCUAGAAAACAUG,binding signal,PUM1 PUF domain R4-ARA,1.69 log2 enrichment (interaction score)
GGCUAGAACUAGUGGAUCCCCCGGCGCCCGGCGGCUCGAGCCCGGGUAAGUGUAAUUAGUCUGCAUGCCGCCGGGCGCCAUGCCUGCAGGUCGACUCUAGAAAACAUG,binding signal,PUM1 PUF domain R3-RPA,3.99 log2 enrichment (interaction score)
same,binding signal,PUM1 PUF domain R3-AFG,1.51 log2 enrichment (interaction score)
GGCUAGAACUAGUGGAUCCCCCGGCGCCCGGCGGCUCGAGCCCGGGUAAGUGUAAAUAGUCUGCAUGCCGCCGGGCGCCAUGCCUGCAGGUCGACUCUAGAAAACAUG,binding signal,PUM1 PUF domain R6-QWG,5.49 log2 enrichment (interaction score)
same,binding signal,PUM1 PUF domain R6-TYR,5.51 log2 enrichment (interaction score)
same,binding signal,PUM1 PUF domain R3-RPA,0.97 log2 enrichment (interaction score)
same,binding signal,PUM1 PUF domain R4-TRT,2.59 log2 enrichment (interaction score)
same,binding signal,PUM1 PUF domain R3-AFG,3.62 log2 enrichment (interaction score)
same,binding signal,PUM1 PUF domain R4-ARA,3.7 log2 enrichment (interaction score)
same,binding signal,PUM1 PUF domain R5-CSR,1.42 log2 enrichment (interaction score)
same,binding signal,PUM1 PUF domain R8-PRR,3.57 log2 enrichment (interaction score)
GGCUAGAACUAGUGGAUCCCCCGGCGCCCGGCGGCUCGAGCCCGGGUAAGUGUAAAUCGUCUGCAUGCCGCCGGGCGCCAUGCCUGCAGGUCGACUCUAGAAAACAUG,binding signal,PUM1 PUF domain R1-KKR,6.78 log2 enrichment (interaction score)
same,binding signal,PUM1 PUF domain R1-RWQ,6.93 log2 enrichment (interaction score)
GGCUAGAACUAGUGGAUCCCCCGGCGCCCGGCGGCUCGAGCCCGGGUAAGUGUAAAUGGUCUGCAUGCCGCCGGGCGCCAUGCCUGCAGGUCGACUCUAGAAAACAUG,binding signal,PUM1 PUF domain R1-RWQ,2.2 log2 enrichment (interaction score)
GGCUAGAACUAGUGGAUCCCCCGGCGCCCGGCGGCUCGAGCCCGGGUAAGUGUUAAUAGUCUGCAUGCCGCCGGGCGCCAUGCCUGCAGGUCGACUCUAGAAAACAUG,binding signal,PUM1 PUF domain R5-RQV,4.22 log2 enrichment (interaction score)
same,binding signal,PUM1 PUF domain R5-LNT,4.04 log2 enrichment (interaction score)
same,binding signal,PUM1 PUF domain R5-RQW,2.23 log2 enrichment (interaction score)
GGCUAGAACUAGUGGAUCCCCCGGCGCCCGGCGGCUCGAGCCCGGGUAAGUGUACAUAGUCUGCAUGCCGCCGGGCGCCAUGCCUGCAGGUCGACUCUAGAAAACAUG,binding signal,PUM1 PUF domain R4-SRR,4.09 log2 enrichment (interaction score)
same,binding signal,PUM1 PUF domain R4-ARA,2.79 log2 enrichment (interaction score)
GGCUAGAACUAGUGGAUCCCCCGGCGCCCGGCGGCUCGAGCCCGGGUAAGUGUAAAUUGUCUGCAUGCCGCCGGGCGCCAUGCCUGCAGGUCGACUCUAGAAAACAUG,binding signal,PUM1 PUF domain R1-KKR,7.39 log2 enrichment (interaction score)
same,binding signal,PUM1 PUF domain R1-RWQ,7.23 log2 enrichment (interaction score)

# From article PMC8384837, “Expanding the binding specificity for RNA recognition by a PUF domain”
